# Source: PubChem BioAssay
# PP1 counter: blocks human PP1-alpha phosphatase, a PP5 counter-screen. inhibition, % at 6.7 µM. AID 2235. purified PP1alpha, OMFP fluorescence. 320,000 compounds, 0.9% hits;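 active means inhibition above the mean inhibition of all tested compounds plus 3 SD, computed separately for each screening campaign, cut at about 15% in these data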
# PP5 inh: blocks human protein phosphatase 5 activity; P53041; 320,000 compounds, 0.18% hits; AID 1987; purified PP5c, OMFP substrate fluorescence; inhibition, % at 6.7 µM;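 active means inhibition above the campaign's mean inhibition across all tested compounds plus 3 SD, cut at about 9.5% in these data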;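 further: 0% = DMSO only and 100% = 100 µM cantharidin control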
# LYPLA2 counter: counter-screen for PME1 inhibitors: inhibitors of human LYPLA2 | O95372 | recombinant LYPLA2, FP-Rh probe fluorescence polarization | inhibition, % at 5.9 µM | 320,000 compounds, 0.38% hits;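 active means inhibition above the screen-wide mean plus 3 SD, limit set per campaign, cut at about 26% in these data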;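 further: 0% = LYPLA2 with DMSO and 100% = wells lacking LYPLA2 enzyme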
# LYPLA1 inh: blocks human lysophospholipase 1, a PME1 counter-screen; 320,000 compounds, 0.16% hits; O75608; recombinant LYPLA1, FP-Rh probe fluorescence polarization; AID 2174; inhibition, % at 5.9 µM;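 active means inhibition above the mean of all tested compounds plus 3 SD, set per campaign, cut at about 14% in these data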;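 further: inhibitors block serine hydrolase probe labeling of LYPLA1 so polarization falls; 0% = enzyme with DMSO and 100% = wells lacking LYPLA1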
# Target sequence (O75608 whole entry, looked up): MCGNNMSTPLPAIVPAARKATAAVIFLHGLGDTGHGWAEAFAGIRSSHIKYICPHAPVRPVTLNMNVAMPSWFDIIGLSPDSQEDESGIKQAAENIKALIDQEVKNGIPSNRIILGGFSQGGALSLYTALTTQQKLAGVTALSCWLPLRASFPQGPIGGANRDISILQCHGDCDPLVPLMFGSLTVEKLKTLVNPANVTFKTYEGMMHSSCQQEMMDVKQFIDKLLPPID
# Fam108B counter: counter-screen for RBBP9 inhibitors: inhibitors of mouse Fam108B; recombinant Fam108B, FP-Rh probe fluorescence polarization; inhibition, % at 9.51 µM; 300,000 compounds, 0.33% hits; AID 1947;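 active means inhibition above the screen mean inhibition plus 3 SD, computed separately per campaign, cut at about 18% in these data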;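 further: inhibitors lower polarization as less probe binds the enzyme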
# PME-1 primary: PME-1 (human) inhibition; recombinant PME-1, FP-Rh probe fluorescence polarization; 320,000 compounds, 0.53% hits; Q9Y570; AID 2130; inhibition, % at 5.9 µM;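 active means inhibition above the campaign mean of all compounds plus 3 SD, cut at about 26% in these data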;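 further: competitive labeling of PME-1 active site by serine hydrolase directed probe; 0% = PME-1 with DMSO and 100% = wells lacking PME-1 enzyme; inhibitors block probe labeling so polarization falls and inhibition rises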
# Starred values were filed as active, the others as inactive; . = no result given. Only some compounds are listed: those with a hit (about 1.8% of all), similar ones and a draw of the others.
SMILES,PP1 counter,PP5 inh,LYPLA2 counter,LYPLA1 inh,Fam108B counter,PME-1 primary
Cc1ccc(CNC(=O)/C(C#N)=C\c2ccc(N(C)C)cc2)cc1,0,6,7,-2,8,27*
CN(CC(=O)N1CCOCC1)S(=O)(=O)c1ccc2ccccc2c1,-1,-1,-3,1,4,3
Cc1ccc(-n2c(C)cc(/C=c3/sc4nc5ccccc5n4c3=O)c2C)cc1,-1,-1,3,-4,-5,-27
CCOc1ccccc1N1Cc2cc(C)c(C)cc2C1,15*,3,2,3,2,0
CCOC(=O)C(C)On1c(-c2ccc(Cl)cc2)nc2ccc([N+](=O)[O-])cc21 (stereo unspecified),2,2,-9,-4,4,19
CCCCNc1c(-c2ccc(-c3ccc(C(C)=O)cc3)c(OC)c2)nc2cnccn12,17*,5,-2,-5,2,5
C#CCOCCOCCOCCNc1nc(N2CCN(C(=O)CCCCCCCCCCNC(=O)[C@H]([C@@H](C)CC)n3cc(CCCCCN)nn3)CC2)nc(N2CCN(C(=O)CCCCCCCCCCNC(=O)[C@@H]([C@H](C)CC)n3cc(CCCCCN)nn3)CC2)n1,64*,3,57*,7,-7,-9
O=C1CC(c2ccco2)Cc2nc(N3CCc4ccccc4C3)ncc21 (stereo unspecified),17*,-7,-5,-6,-1,-7
COc1cc(NS(=O)(=O)c2ccc(C)cc2)c2ncccc2c1,4,2,-4,-5,-2,6
Cc1cccc(/C=N/NC(=O)c2ccc(NC(=O)c3ccc(Cl)cc3)cc2)n1,15*,2,-22,-16,-8,-18
Cc1cccc(NC(=O)[C@H](Cc2ccccc2)NC(=O)[C@@H]2Cc3ccccc3CN2)c1,-1,1,2,1,3,6
C/C=C(\C)C(=O)Nc1cccc(C2=NOC3(C2)C[C@@H](C(N)=O)N(C(=O)c2cc([N+](=O)[O-])cc([N+](=O)[O-])c2C)C3)c1 (stereo partly specified),2,2,3,-1,6,-2
c1ccc(C2=Nn3c(nnc3-c3cc(-c4ccccc4)n[nH]3)SC2)cc1,13,4,-4,-7,-6,-19
N#Cc1cc(Oc2cccc3cccnc23)c(-n2nnc3ccccc32)cc1C#N,16*,6,-8,-5,-4,7
COc1ccc(-c2sc(Nc3ccc(F)c(F)c3F)nc2CCC(=O)NN)cc1,2,4,4,-4,7,30*
O=C(Nc1nc(-c2ccccc2)nc2ccccc12)c1ccc(F)cc1,16*,2,1,-2,-7,-5
COc1cccc(NC(=O)Nc2ccc(Br)cn2)c1,2,0,-8,0,-4,-3
CC(C)(C)c1cc(C(=O)NNC(=O)c2ccc(Cl)cc2)no1,1,1,7,2,2,-4
COc1ccc(-n2c(=O)c(CCC(=O)N(C)Cc3ccccc3C)nc3ccccc32)cc1,0,1,-24,-11,-12,-22
COc1ccccc1/C=N/NC(=O)c1ccc(CN2C(=O)c3cccc4cccc2c34)cc1,16*,1,-45,-25,-33,-55
Nc1cc(=O)[nH]c(SCC(=O)Nc2cc(Cl)cc(Cl)c2)n1,0,2,-5,-1,-2,-1
COc1ccc(OC)c(N2Cc3cc(C)c(C)cc3C2)c1,17*,2,8,1,-2,4
O=C(O)c1cc(O)c2c(c1)[C@H]([C@H]1c3cc(C(=O)O)cc(O)c3C(=O)c3c(O[C@@H]4O[C@H](CO)[C@@H](O)[C@H](O)[C@H]4O)cccc31)c1cccc(OC3O[C@H](CO)[C@@H](O)[C@H](O)[C@H]3O)c1C2=O (stereo partly specified),86*,9,75*,10,97*,71*
CC1CCC(NC(=O)c2nc(Cn3ccc([N+](=O)[O-])n3)no2)CC1 (stereo unspecified),0,0,1,4,1,-4
CC(=O)c1cccc(OCCCOc2cccc3cccnc23)c1,-3,1,-1,-1,-2,6
O=C(CC1S/C(=N/N=C/c2cccs2)NC1=O)Nc1ccc(Cl)cc1 (stereo unspecified),17*,1,-5,-7,-6,-6
COc1cc(NC(=O)CCCNC(=O)c2ccc(Cl)cc2)cc(OC)c1OC,0,4,1,5,8,-1
CC1CCN(C(=O)CCc2nnc3ccc(N4CCC5(CC4)OCCO5)nn23)CC1,-5,1,5,-3,0,4
